The full data set covers some 7,900 targets. This sample favours those with a hit. About 0.6% of all pairs of compound and target were hits. A number with no mark means an inactive call.
Legend:
Test in all cases: log2 fold change, soluble protein after heating vs DMSO (PISA); higher = thermal stabilisation; K562 cells, 10 uM, 30 min; active = over 0.2 and 3.5 SD of the protein, either way, in both replicates (recomputed)
erlotinib = compound: C#Cc1cccc(Nc2ncnc3cc(OCCOC)c(OCCOC)cc23)c1 [erlotinib]
Method in brief: (§1)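 K562 cells (2×10^6 cells/mL) were treated with 10 μM compound for 30 min, and aliquots were heated for 3 min over 48°C-58°C. Pooled aliquots were extracted in PBS with 0.5% NP-40 at 4°C, and the supernatant after 21,000xg for 90 min was measured by TMTpro 16plex LC-MS/MS with channel sums equalised. Reported thermal stability, relative to control samples and from duplicates, is a log2 fold change.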

[1] = compound: C/C(=N\NC(=O)C1=CC(=CC=C1)S(=O)(=O)N2CCOCC2)/C3=C(C=CC(=C3)Cl)O
Method in brief: as §1

[2] = compound: C1=CC(=C(C=C1Cl)C2=NC3=NC=CN=C3C(=N2)NC4=CC=NC=C4)F
Method in brief: as §1

[3] = compound: C1=CC(=CC=C1C2=NC3=C(N2)C=C(C=C3)C(=O)N)OC4=CC=C(C=C4)Cl
Method in brief: as §1

[4] = compound: C1=CC2=C(C=CC(=C2)/C=C\3/C(=O)NC(=NCC4=CC=CS4)S3)N=C1
Method in brief: as §1

[5] = compound: C1=CC2=NC=CN=C2C=C1/C=C/3\C(=O)NC(=O)S3
Method in brief: as §1

[6] = compound: C1=CC=C(C=C1)C2=NC(=C(N2)C3=CC=NC=C3)C4=CC(=C(C=C4)Cl)O
Method in brief: as §1

[7] = compound: C1=CC=C2C(=C1)C3=NNC4=CC=CC(=C43)C2=O
Method in brief: as §1

[8] = compound: C1CCN(C1)C(=O)NC2=CC=CC(=C2)NC3=NC=C(C(=N3)NCCC4=CN=CN4)Br
Method in brief: as §1

[9] = compound: C1CN(CCC1(CC2=CC=C(C=C2)Cl)N)C3=NC=NC4=C3C=CN4
Method in brief: as §1

IRAK-1-4 Inhibitor I = compound: C1COCCN1CCN2C3=CC=CC=C3N=C2NC(=O)C4=CC(=CC=C4)[N+](=O)[O-] [IRAK-1-4 Inhibitor I]
Method in brief: as §1

ibrutinib = compound: C=CC(=O)N1CCC[C@@H](n2nc(-c3ccc(Oc4ccccc4)cc3)c3c(N)ncnc32)C1 [ibrutinib]
Method in brief: as §1

[10] = compound: CC(=O)c1cnc2ccc(-c3cc(Cl)c(O)c(Cl)c3)nc2c1N[C@H]1CC[C@H](CN(C)C)CC1
Method in brief: as §1

ralimetinib = compound: CC(C)(C)Cn1c(N)nc2ccc(-c3[nH]c(C(C)(C)C)nc3-c3ccc(F)cc3)nc21 [ralimetinib]
Method in brief: as §1

[11] = compound: CC(C)(O)CC(=O)NCCn1ccc2ncnc(Nc3ccc(Oc4cccc(C(F)(F)F)c4)c(Cl)c3)c21
Method in brief: as §1

[12] = compound: CC(C)C1=C2N=C(C=C(N2N=C1)NCC3=CC=CC=C3)NCCCCCCN
Method in brief: as §1

[13] = compound: CC(C)C[C@@H](C=O)NC(=O)[C@H](CC(C)C)NC(=O)[C@H](CC(C)C)NC(=O)OCc1ccccc1
Method in brief: as §1

pinometostat = compound: CC(C)N(C[C@H]1O[C@@H](n2cnc3c(N)ncnc32)[C@H](O)[C@@H]1O)[C@H]1C[C@@H](CCc2nc3cc(C(C)(C)C)ccc3[nH]2)C1 [pinometostat]
Method in brief: as §1

[14] = compound: CC1=C(C(CC(=O)N1)C2=CC=C(C=C2)C(F)(F)F)C(=O)NC3=C(C=C4C(=C3)C=NN4)F
Method in brief: as §1

[15] = compound: CC1=C(C2=C(C=C1)C(=O)C3=CC=CC=C3N2CCCN)C
Method in brief: as §1

Sequence of UniProt Q13247 (Q13247 whole entry, looked up): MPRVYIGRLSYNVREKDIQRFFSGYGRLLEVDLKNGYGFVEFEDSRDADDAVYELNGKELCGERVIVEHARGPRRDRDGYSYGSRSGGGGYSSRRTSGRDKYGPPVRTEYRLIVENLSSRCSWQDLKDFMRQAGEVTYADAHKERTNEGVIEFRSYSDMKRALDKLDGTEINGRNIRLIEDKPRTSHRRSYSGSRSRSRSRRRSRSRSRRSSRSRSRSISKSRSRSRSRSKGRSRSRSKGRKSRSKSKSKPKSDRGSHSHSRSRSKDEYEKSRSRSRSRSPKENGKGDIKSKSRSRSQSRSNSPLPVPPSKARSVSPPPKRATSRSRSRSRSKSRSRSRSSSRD
Sequence of UniProt Q15208 (Q15208 whole entry, looked up): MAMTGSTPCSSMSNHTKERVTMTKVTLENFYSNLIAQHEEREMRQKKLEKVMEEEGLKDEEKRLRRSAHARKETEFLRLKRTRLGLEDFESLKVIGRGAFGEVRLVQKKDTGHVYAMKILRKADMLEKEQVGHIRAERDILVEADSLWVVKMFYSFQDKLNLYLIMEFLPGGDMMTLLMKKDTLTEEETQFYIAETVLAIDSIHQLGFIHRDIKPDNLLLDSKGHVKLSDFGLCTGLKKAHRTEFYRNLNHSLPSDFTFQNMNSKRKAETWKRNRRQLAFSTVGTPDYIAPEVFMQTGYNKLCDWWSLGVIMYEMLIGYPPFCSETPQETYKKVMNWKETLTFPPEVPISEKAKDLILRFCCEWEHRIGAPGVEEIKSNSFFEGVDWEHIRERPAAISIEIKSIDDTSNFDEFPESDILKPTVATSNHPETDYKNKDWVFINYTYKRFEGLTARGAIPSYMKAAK
Sequence of UniProt P04920 (P04920 whole entry, looked up): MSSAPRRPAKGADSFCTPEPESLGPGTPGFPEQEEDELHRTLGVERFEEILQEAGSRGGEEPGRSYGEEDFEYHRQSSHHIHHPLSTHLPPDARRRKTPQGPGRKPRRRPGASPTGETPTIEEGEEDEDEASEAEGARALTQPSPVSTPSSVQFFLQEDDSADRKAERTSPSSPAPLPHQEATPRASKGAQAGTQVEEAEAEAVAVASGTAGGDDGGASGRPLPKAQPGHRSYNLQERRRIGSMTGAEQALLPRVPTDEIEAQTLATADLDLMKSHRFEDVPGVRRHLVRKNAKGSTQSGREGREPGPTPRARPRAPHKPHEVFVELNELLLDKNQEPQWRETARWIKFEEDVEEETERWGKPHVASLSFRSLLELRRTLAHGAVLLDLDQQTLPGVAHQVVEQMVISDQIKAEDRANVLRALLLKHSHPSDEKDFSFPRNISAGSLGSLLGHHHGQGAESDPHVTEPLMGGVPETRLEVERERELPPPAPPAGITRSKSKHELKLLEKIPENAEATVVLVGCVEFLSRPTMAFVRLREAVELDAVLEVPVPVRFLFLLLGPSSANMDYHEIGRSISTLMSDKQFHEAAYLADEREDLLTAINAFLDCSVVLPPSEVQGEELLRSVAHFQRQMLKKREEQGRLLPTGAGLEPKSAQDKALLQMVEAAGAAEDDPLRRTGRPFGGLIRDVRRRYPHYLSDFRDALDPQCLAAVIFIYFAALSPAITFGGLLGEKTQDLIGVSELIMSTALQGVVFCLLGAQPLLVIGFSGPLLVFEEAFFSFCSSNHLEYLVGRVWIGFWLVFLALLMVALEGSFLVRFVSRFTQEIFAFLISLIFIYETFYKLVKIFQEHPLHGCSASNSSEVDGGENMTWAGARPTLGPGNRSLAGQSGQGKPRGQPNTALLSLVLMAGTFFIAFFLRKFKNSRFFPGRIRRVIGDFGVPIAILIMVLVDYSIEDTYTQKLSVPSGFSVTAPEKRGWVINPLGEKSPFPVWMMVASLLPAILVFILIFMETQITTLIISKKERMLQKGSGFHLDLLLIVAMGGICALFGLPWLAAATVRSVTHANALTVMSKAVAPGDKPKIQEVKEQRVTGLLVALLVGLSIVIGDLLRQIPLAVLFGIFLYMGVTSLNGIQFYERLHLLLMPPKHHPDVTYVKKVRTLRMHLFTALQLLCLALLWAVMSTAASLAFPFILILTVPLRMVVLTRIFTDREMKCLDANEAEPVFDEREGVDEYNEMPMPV
Sequence of UniProt Q13043 (Q13043 whole entry, looked up): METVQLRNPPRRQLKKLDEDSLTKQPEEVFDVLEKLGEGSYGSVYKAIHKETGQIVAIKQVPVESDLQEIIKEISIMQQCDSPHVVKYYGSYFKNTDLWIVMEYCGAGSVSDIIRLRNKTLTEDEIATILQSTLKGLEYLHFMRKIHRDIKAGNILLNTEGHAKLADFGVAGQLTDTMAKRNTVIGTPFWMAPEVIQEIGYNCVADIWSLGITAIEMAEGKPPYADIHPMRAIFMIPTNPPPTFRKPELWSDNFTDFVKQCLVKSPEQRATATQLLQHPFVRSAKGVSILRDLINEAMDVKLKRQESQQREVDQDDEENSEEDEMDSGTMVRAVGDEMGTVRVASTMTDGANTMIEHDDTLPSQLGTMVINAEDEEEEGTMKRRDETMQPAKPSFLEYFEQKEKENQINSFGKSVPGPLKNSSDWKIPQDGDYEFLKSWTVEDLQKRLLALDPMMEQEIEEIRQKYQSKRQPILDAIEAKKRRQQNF
Sequence of UniProt Q969Z0 (Q969Z0 whole entry, looked up): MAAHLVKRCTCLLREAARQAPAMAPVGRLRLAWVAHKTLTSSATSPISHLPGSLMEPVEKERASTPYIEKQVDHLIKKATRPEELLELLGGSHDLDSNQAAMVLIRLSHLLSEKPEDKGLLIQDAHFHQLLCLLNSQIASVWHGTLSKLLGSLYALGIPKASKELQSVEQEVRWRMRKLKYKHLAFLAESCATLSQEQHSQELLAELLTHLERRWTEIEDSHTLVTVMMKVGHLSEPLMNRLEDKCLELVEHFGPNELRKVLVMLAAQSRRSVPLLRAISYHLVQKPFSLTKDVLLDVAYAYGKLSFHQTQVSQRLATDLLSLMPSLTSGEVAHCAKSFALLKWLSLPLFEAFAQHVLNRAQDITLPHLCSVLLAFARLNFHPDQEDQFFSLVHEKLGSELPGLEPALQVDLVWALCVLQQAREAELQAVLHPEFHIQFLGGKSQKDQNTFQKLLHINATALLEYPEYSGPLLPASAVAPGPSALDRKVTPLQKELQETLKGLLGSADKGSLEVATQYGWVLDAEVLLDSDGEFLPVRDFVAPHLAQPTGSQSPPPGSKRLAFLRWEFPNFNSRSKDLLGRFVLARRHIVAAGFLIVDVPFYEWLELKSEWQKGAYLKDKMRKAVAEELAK
Sequence of UniProt Q16594 (Q16594 whole entry, looked up): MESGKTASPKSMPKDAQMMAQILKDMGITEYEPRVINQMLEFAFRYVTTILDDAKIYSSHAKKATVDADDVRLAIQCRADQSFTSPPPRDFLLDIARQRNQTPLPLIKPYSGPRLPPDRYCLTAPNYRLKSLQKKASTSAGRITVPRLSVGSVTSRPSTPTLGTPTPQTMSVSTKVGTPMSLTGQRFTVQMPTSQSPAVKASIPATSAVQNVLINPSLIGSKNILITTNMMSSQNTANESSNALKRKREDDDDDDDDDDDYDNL
Sequence of UniProt P12235 (P12235 whole entry, looked up): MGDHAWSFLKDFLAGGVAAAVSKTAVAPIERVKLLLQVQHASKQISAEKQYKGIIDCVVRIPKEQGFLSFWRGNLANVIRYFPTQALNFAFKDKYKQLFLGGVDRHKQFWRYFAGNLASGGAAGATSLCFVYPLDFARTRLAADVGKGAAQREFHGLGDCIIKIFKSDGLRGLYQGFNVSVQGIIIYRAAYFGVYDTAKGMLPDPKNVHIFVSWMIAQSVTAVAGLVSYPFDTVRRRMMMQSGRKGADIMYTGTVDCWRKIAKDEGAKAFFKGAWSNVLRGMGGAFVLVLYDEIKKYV
Sequence of UniProt Q92609 (Q92609 whole entry, looked up): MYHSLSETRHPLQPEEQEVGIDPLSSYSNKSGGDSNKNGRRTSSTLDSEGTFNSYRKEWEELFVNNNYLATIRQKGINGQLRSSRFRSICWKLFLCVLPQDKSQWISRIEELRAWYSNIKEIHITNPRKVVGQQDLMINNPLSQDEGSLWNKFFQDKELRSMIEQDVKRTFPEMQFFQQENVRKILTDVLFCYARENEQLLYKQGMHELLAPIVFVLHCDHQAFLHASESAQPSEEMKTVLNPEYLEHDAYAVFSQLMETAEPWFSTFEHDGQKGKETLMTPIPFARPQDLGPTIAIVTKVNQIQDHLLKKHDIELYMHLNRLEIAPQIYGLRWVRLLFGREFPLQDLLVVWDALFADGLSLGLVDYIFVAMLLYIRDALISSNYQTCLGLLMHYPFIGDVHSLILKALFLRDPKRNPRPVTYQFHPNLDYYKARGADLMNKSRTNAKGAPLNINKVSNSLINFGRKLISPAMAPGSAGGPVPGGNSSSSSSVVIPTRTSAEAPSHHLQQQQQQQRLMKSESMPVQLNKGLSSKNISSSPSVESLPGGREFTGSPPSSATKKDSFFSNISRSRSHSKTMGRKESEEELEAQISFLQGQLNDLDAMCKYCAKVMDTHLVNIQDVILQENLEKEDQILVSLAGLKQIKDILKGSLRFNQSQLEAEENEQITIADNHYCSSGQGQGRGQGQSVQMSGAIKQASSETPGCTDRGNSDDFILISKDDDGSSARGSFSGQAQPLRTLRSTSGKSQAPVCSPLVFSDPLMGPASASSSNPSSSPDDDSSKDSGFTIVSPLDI
Sequence of UniProt Q96BZ9 (Q96BZ9 whole entry, looked up): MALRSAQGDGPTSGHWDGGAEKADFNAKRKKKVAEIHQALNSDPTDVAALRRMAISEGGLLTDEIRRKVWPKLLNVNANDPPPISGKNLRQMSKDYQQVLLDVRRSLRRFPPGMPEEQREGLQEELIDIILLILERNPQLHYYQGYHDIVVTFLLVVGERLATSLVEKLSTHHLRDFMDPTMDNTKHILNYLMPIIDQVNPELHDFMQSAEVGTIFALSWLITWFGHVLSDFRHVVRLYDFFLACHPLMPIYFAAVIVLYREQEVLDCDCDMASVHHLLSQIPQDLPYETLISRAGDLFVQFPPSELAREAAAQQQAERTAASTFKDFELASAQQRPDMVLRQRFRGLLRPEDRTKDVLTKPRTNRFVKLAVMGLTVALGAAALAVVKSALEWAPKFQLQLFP
Sequence of UniProt Q8N5G0 (Q8N5G0 whole entry, looked up): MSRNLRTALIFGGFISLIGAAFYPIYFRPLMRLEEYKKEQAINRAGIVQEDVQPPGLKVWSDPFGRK

Row | Target | log2 fold change (erlotinib) | log2 fold change [1] | log2 fold change [2] | log2 fold change [3] | log2 fold change [4] | log2 fold change [5] | log2 fold change [6] | log2 fold change [7] | log2 fold change [8] | log2 fold change [9] | log2 fold change (IRAK-1-4 Inhibitor I) | log2 fold change (ibrutinib) | log2 fold change [10] | log2 fold change (ralimetinib) | log2 fold change [11] | log2 fold change [12] | log2 fold change [13] | log2 fold change (pinometostat) | log2 fold change [14] | log2 fold change [15]
1 | TBC1D5 isoform 2 (UniProt Q92609) | 0.019 | 0.111 | -0.03 | -0.041 | 0.044 | 0.032 | -0.049 | 0.027 | -0.003 | -0.078 | -0.022 | -0.01 | -0.009 | 0.023 | -0.179 | -0.325 (active) | 0.076 | 0.003 | 0.01 | 0.02
2 | STK38 (UniProt Q15208) | 0.039 | 0.138 | 0.029 | -0.021 | 0.014 | 0.079 | 0.057 | 0.049 | -0.025 | -0.05 | 0.004 | -0.073 | -0.308 (active) | 0.101 | -0.085 | -0.089 | 0.016 | 0.058 | 0.038 | -0.026
3 | SMIM20 isoform 2 (UniProt Q8N5G0) | -0.039 | -0.111 | 0.427 (active) | 0.054 | -0.088 | 0.088 | 0.023 | -0.051 | -0.016 | -0.06 | – | -0.01 | -0.023 | -0.056 | -0.061 | 0.024 | 0.006 | – | 0.05 | -0.058
4 | TBK1 (UniProt Q9UHD2) | -0.042 | 0.009 | 0.003 | -0.048 | 0.044 | 0.026 | -0.082 | 0.009 | 0.029 | -0.105 | -0.046 | -0.019 | -0.162 | 0.024 | -0.067 | -0.208 | 0.046 | 0.087 | 0.028 | -0.091
5 | SMARCA4 (UniProt P51532) | 0.02 | 0.073 | 0.032 | 0.102 | 0.035 | -0.001 | -0.096 | -0.124 | – | – | -0.155 | -0.136 | -0.056 | 0.255 | 0.027 | -0.397 | 0.16 | 0.193 | – | –
6 | SPR (UniProt P35270) | 0.018 | -0.089 | -0.01 | 0.005 | 0.115 | 0.016 | 0.732 (active) | 0.096 | 0.02 | 0.034 | 0.063 | 0.04 | 0.344 | 0.017 | -0.038 | 0.035 | -0.008 | -0.053 | 0.01 | 0.083
7 | SRSF6 (UniProt Q13247) | 0.084 | 0.096 | -0.072 | 0.062 | -0.325 | 0.079 | – | -0.251 | 0.09 | -0.154 | -0.082 | -0.072 | -0.167 | – | 0.234 | -0.086 | – | 0.116 | 0.003 | -0.744
8 | STK4 (UniProt Q13043) | -0.017 | 0 | -0.02 | 0.003 | 0.04 | -0.02 | -0.009 | -0.208 (active) | -0.025 | 0.025 | -0.012 | -0.078 | -0.233 (active) | 0.002 | -0.018 | -0.019 | 0.015 | 0.008 | 0.023 | 0.019
9 | TBC1D20 isoform 3 (UniProt Q96BZ9) | 0.022 | 0.195 | 0.094 | 0.083 | 0.047 | -0.015 | -0.048 | -0.048 | – | – | 0.02 | 0.004 | -0.124 | -0.104 | -0.087 | -0.099 | -0.017 | 0 | -0.061 | –
10 | SLC25A4 (UniProt P12235) | 0.007 | -0.016 | 0.035 | -0.009 | -0.004 | 0.042 | 0.045 | -0.076 | -0.019 | 0.021 | 0.032 | 0.068 | 0.016 | -0.007 | 0.009 | 0.089 | 0.004 | -0.02 | -0.031 | -0.013
11 | SPTBN4 (UniProt Q9H254) | 0.29 | 0 | -0.045 | 0.078 | 0.066 | -0.027 | 0.035 | 0.061 | 0.066 | -0.05 | -0.008 | 0.1 | -0.06 | -0.032 | -0.025 | -0.671 (active) | -0.07 | -0.007 | 0.024 | -0.016
12 | STK38L (UniProt Q9Y2H1) | -0.005 | 0.018 | 0.05 | 0.031 | -0.015 | 0.046 | -0.368 | 0.102 | 0.008 | -0.041 | -0.084 | -0.048 | -0.181 | -0.577 | -0.035 | -0.148 | 0.385 | 0.051 | 0.013 | -0.023
13 | TMBIM1 (UniProt Q969X1) | 0.092 | -0.139 | 0.122 | -0.017 | 0.198 | -0.025 | 0.517 (active) | -0.069 | 0.172 | 0.049 | – | 0.037 | -0.126 | 0.264 | 0.16 | -0.066 | -0.166 | – | -0.107 | 0.089
14 | SLC4A2 (UniProt P04920) | 0.015 | 0.073 | -0.062 | 0.047 | 0.076 | 0.047 | 0.043 | -0.026 | -0.023 | 0.002 | 0.022 | -0.024 | -0.015 | 0.003 | -0.07 | -0.165 | 0.143 | 0.054 | 0.042 | 0.01
15 | TBRG4 (UniProt Q969Z0) | 0.072 | 0.18 | 0.046 | -0.154 | 0.063 | -0.056 | 0.056 | -0.201 | -0.07 | -0.036 | -0.031 | 0 | -0.188 | -0.134 | -0.578 (active) | -0.624 | -0.038 | -0.014 | 0.029 | -0.171
16 | TAF9 (UniProt Q16594) | -0.007 | -0.003 | -0.036 | 0.014 | -0.027 | 0.019 | -0.04 | -0.032 | -0.024 | 0.02 | -0.029 | 0.027 | 0.049 | 0.025 | 0.069 | 0.024 | 0.112 | -0.072 | 0 | -0.005
17 | TFAM (UniProt Q00059) | -0.085 | -0.071 | -0.127 | 0.031 | -0.009 | -0.022 | -0.068 | -0.05 | 0.06 | -0.078 | -0.047 | 0.03 | 0.07 | 0.044 | 0.043 | 0.007 | 0.056 | 0.05 | 0.002 | -0.414 (active)

— the supplement of paper PMC10849652
